Hits are enriched below; roughly 12% of the tested compounds scored in any of these assays.
FMDV antiviral = foot and mouth disease virus antiviral activity; FMDV antiviral cell-based qHTS; Potency, µM (doses to about 57.9 µM), actives largely listed as inhibitors; 1.2% of 410,000 active; calls by dose curve; tested in HEK293T cells; further: read-out not given here; nearly all actives have a fitted effect of over 45% in size
Cycloheximide cs = affects cycloheximide protein synthesis inhibition readout, counter-screen | cell reporter, cycloheximide protein synthesis inhibition counterscreen | max response, % | 12% of 300,000 active; in the data active means max response mostly above about 13%, no sharp cut-off; inactive means mostly below about 14%; further: read at 38.3 µM for the half of the compounds with a filed dose
Shiga inhibitor = inhibitors of Shiga toxin in Vero cells; Vero cells, Shiga toxin protein synthesis inhibition reporter; 9.2% of 290,000 active; inhibition, % at 38.7 µM; in the data active means inhibition mostly above about 28%, no sharp cut-off; inactive means mostly below about 43%
Sm TGR inh = S. mansoni TGR enzyme inhibition; purified TGR, DTNB reduction, TNB absorbance 405 nm; Potency, µM (doses to about 114 µM), actives largely listed as inhibitors; 3% of 360,000 active; active means well fitted inhibition curve with a large enough effect; inconclusive means small, poorly fitted or top-dose-only effect; inactive means no such curve, though single readings can be large or run the other way; further: nearly all actives have a fitted effect of over 60% in size
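Kinetic colorimetric format: TGR-catalysed, NADPH-driven DTNB reduction monitored via TNB absorbance. Enzyme dispensed at 20 nM; compound exposure 15 min at room temperature before reaction start.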
Of the large screens only hits and unclear results are named; the others gave an inactive call.

CC(C)(C)OC(=O)N1CC23CC(c4ccc(F)cc4)C(CC2S1(=O)=O)O3 (centres undefined)	none (no result: FMDV antiviral, Sm TGR inh)
COc1ccc2c(c1OC)C(=O)N1N=C(c3ccccc3)CC21 (centres undefined)	Cycloheximide cs 18
CCCOc1cccc(C2c3c(oc4ccccc4c3=O)C(=O)N2c2nncs2)c1 (centres undefined)	none (no result: Cycloheximide cs, Shiga inhibitor)
O=C(Nc1sc2c(c1C(=O)O)CCC2)c1ccccc1Cl	none (no result: Shiga inhibitor)
Cc1cccc(NC(=O)c2ccc(-n3c(C)nnc3C)cc2)c1	none (no result: Cycloheximide cs, Shiga inhibitor)
CCOc1ccc(C2C(C(N)=O)=C(C)Nc3nc(SCc4ccccc4F)nn32)cc1 (centres undefined)	none (no result: Cycloheximide cs, Shiga inhibitor)
Cc1cc(C)c(N(Cc2ccccc2)S(=O)(=O)c2ccc(OCCNC(=O)c3cc4ccccc4o3)cc2)c(C(=O)NO)c1	none (no result: Sm TGR inh)
CCCNC(=O)CS(=O)(=O)Cc1nc(-c2cccc(OC)c2)oc1C	Sm TGR inh 22µM
CCCc1cc(C(=O)Nc2ccc(F)c(Cl)c2)no1	Cycloheximide cs 31, Shiga inhibitor 94
CS(=O)(=O)Nc1cccc(-c2ccc3ncnc(NCCN4CCOCC4)c3c2)c1	none (no result: Cycloheximide cs, Shiga inhibitor, Sm TGR inh)
COc1ccc(NC(=O)c2cc3c(=O)n(Cc4cccs4)ccc3nc2C)cc1	none (no result: Cycloheximide cs, Shiga inhibitor)
Cc1ccc(/C=C2/C(=O)c3ccc(C(=O)O)cc3C2=O)o1	Sm TGR inh 5µM
C/C(=N/NC(=O)c1ccc(-c2ccccc2)cc1)c1cccc(O)c1	none
O=C(c1ccc(COc2ccc(Br)cc2)o1)N1N=C(C(F)F)CC1(O)C(F)F (centres undefined)	FMDV antiviral 25µM
Cc1ccc(C)c(OC(=O)CSc2nnc(-c3ccc4c(c3)OCO4)o2)c1	none (no result: Cycloheximide cs, Shiga inhibitor)
O=Cc1cn[nH]c1-c1ccccc1	none
CCN(CC)CCNC(=O)c1ccc2c(c1)NC(=O)C(CS(=O)(=O)Cc1ccc(F)cc1Cl)N2 (centres undefined)	none (no result: Cycloheximide cs, Shiga inhibitor)
CCC(=NCc1cccnc1)c1c(O)n(Cc2ccccc2)c(=O)[nH]c1=O	FMDV antiviral inconclusive, Sm TGR inh inconclusive
CCC/C(=N\NC(=O)c1cccc(C)c1)c1ccccc1	Cycloheximide cs 56.4, Shiga inhibitor 59.3
CCCNC(=O)N1N=C(c2ccc(N)cc2)c2cc3c(cc2C1C)OCO3 (centres undefined)	none (no result: FMDV antiviral, Sm TGR inh)
CCCCSc1nnc(-c2c[nH]c3ccccc23)n1C	none
O=C(c1ccc(OC(F)(F)F)cc1)c1ncc[nH]1	Cycloheximide cs 39, Shiga inhibitor 65
Cc1ccc(-n2ncc3c(=O)n(CC(=O)OCc4ccccc4)cnc32)cc1	Cycloheximide cs 31
CCc1ccc2oc(-c3cccc(NC(=O)c4ccc(-c5cccc([N+](=O)[O-])c5)o4)c3)nc2c1	Sm TGR inh inconclusive (no result: Cycloheximide cs, Shiga inhibitor)
O=C(Cc1cccs1)N/N=C/c1ccccc1	none
COc1cc(/C=C(\C#N)c2nc3ccccc3c(=O)[nH]2)cc(OC)c1OC	none (no result: Cycloheximide cs, Shiga inhibitor)
N#CC1=C(SCC(=O)NCc2ccccc2)NC(=O)CC1c1ccco1 (centres undefined)	Sm TGR inh 39.8µM
COCC(=O)N1CCC[C@@]2(CCN(c3ncccn3)C2)C1	none (no result: Cycloheximide cs, Shiga inhibitor, Sm TGR inh)
O=C(COc1ccc(Br)cc1)N1CCC(c2ccccc2)C1 (centres undefined)	Cycloheximide cs 23
CCn1c2ccccc2c2cc(NC(C)=O)ccc21	none
COCCNC(=O)c1ccc2ccccc2n1	Cycloheximide cs 27
COc1ccc(OC(=O)/C=C/c2ccc([N+](=O)[O-])cc2)cc1	none
O=C(NC1CC1)c1cc2ccccc2o1	Cycloheximide cs 15, Shiga inhibitor 43
O=[N+]([O-])c1ccc(O)c(Nc2ncnc3ccccc23)c1	Cycloheximide cs 16.9
O=C(O)C1CCC(=O)N1C1c2ccccc2Oc2ccccc21 (centres undefined)	none
COc1ccc(N=C2SC(CC(=O)Nc3ccccc3OC)C(=O)N2Cc2ccco2)cc1 (centres undefined)	Cycloheximide cs 24, Shiga inhibitor 40, Sm TGR inh 50µM
COc1ccc(-c2nc(-c3ccncc3)no2)c(OC)c1	Cycloheximide cs 61, Shiga inhibitor 110
Cc1ccc(CN(C(=O)c2ccccc2F)c2ccccn2)o1	Sm TGR inh 44.7µM (no result: Cycloheximide cs, Shiga inhibitor)
CCOC(=O)C1(Cc2cccc(OC)c2)CCN(Cc2cccnc2)CC1	Cycloheximide cs 35, Shiga inhibitor 99
CCOC(=O)N/N=C/C(Cl)=C/c1ccccc1	Cycloheximide cs 38, Shiga inhibitor 54
Cc1ccc2[nH]c(C)c(CC(=O)O)c2c1	Sm TGR inh inconclusive (no result: FMDV antiviral)
O=[N+]([O-])c1cc(S(=O)(=O)Nc2ccccc2)ccc1N1CCN(c2ccc(O)cc2)CC1	none
O=C(COc1ccc(F)cc1)Nc1ccc(S(=O)(=O)N(Cc2ccccc2)c2ccccc2)cc1	none (no result: Cycloheximide cs, Shiga inhibitor)
COc1cc(NC(=O)C2CCN(S(=O)(=O)c3ccc4c(c3)CCCC(=O)N4)CC2)cc(OC)c1	none (no result: Cycloheximide cs, Shiga inhibitor)
CNC(=S)N1CCN(c2nc(-c3ccc(F)cc3)cs2)CC1	Cycloheximide cs 13
O=C(CN1CCN(C2CCCCC2)CC1)c1ccc2cc[nH]c2c1	Sm TGR inh 32µM
O=C(NNC(=O)c1ccc([N+](=O)[O-])o1)c1ccccc1	Cycloheximide cs 25
COc1cccc([C@@H]2Oc3ccc(OC)cc3C(=O)[C@H]2OC(=O)Nc2cc(OC)c(OC)c(OC)c2)c1	Cycloheximide cs 11, Shiga inhibitor 45
CCN(C(=O)COC(=O)c1cc(-c2ccc(C)o2)nc2ccccc12)C1CCS(=O)(=O)C1 (centres undefined)	Sm TGR inh 25µM
COc1ccc(C2C(=O)N(C3CCC(C)CC3)CC(=O)N2CCc2ccccc2)cc1OC (centres undefined)	none (no result: Cycloheximide cs, Shiga inhibitor)
N#Cc1c(N)n(-c2ccccc2N)c2nc3ccccc3nc12	Sm TGR inh 44.7µM
Cc1nc(SCC(=O)N2CCc3ccccc32)n[nH]1	Cycloheximide cs 33
CS(=O)(=O)N1CCC2(CCCN(Cc3ccccc3)C2)CC1	none (no result: Cycloheximide cs, Shiga inhibitor, Sm TGR inh)
C=CCn1c(SCC(=O)NC2CC2)nc2ccccc2c1=O	none (no result: Cycloheximide cs, Shiga inhibitor)
COc1ccccc1CNC(=O)C(=O)NCC(c1cccnc1)N1CCN(c2ccccc2)CC1 (centres undefined)	none (no result: Cycloheximide cs, Shiga inhibitor)
O=C(Nc1nnc(C2CC2)s1)c1cccnc1Oc1ccc(Cl)cc1	none
CCN(CC)CCN1C(=O)c2ccccc2NC1c1ccc(N(C)C)cc1 (centres undefined)	FMDV antiviral 3.16µM
Cc1ccsc1C(=O)NCCc1c[nH]c2ccccc12	Cycloheximide cs 36, Shiga inhibitor 73
COc1cc(C(=O)N(Cc2ccc(F)cc2)Cc2ccco2)cc(OC)c1OC	none (no result: Cycloheximide cs, Shiga inhibitor)
CCOc1ccc(NCc2cccn2-c2nnc(N3CCC(C(=O)NCCc4ccc(OC)c(OC)c4)CC3)s2)cc1	FMDV antiviral 22.4µM (no result: Cycloheximide cs, Shiga inhibitor)
COc1ccc(NC(=O)C2=C(C)Nc3ncnn3C2c2ccc(O)cc2)cc1 (centres undefined)	none (no result: Cycloheximide cs, Shiga inhibitor)
N#Cc1ccsc1NC(=O)COC(=O)c1cc2ccccc2cc1O	Cycloheximide cs 31, Shiga inhibitor 84
COc1ccc([N+](=O)[O-])cc1NC(=O)CSCc1ccc(Br)cc1	none
Cc1cc(-c2ccc([N+](=O)[O-])cc2)nc2ccccc12	Cycloheximide cs 46.4, Shiga inhibitor 62.4
COc1c(C(=O)Nc2nnc(C3CC3)s2)csc1Cl	Cycloheximide cs 36, Shiga inhibitor 54
CCOC(=O)NC(c1ccc(C(C)C)cc1)C(Cl)(Cl)Cl (centres undefined)	none
Cc1cnc(NC(=O)c2cc(-c3ccccc3)nn2-c2ccccc2)s1	none (no result: Cycloheximide cs, Shiga inhibitor, Sm TGR inh)
CC(=O)N(c1ccccc1)c1nnc(-c2cnc(C)cn2)s1	Cycloheximide cs 29, Shiga inhibitor 68
COc1ccnc(N2CCN(c3ccccc3)CC2)c1C#N	Cycloheximide cs 29, Shiga inhibitor 40 (no result: FMDV antiviral)
O=C(COC(=O)C1=COCCO1)Nc1ccccc1	Cycloheximide cs 52, Shiga inhibitor 64
